Hits are enriched below; roughly 9% of the tested compounds scored in any of these assays.
HP1b binding inh – inhibitors of HP1-beta chromodomain binding to methylated histone tails; AlphaScreen HP1-beta / biotin-H3K9me3 peptide binding; Potency, µM (titrated, usually from 114 µM), for the others: at the highest dose activity change, negative = inhibition, most hits filed as inhibitors; hit rate 0.56% among 390,000; AID 540317; note: nearly all actives have a fitted effect of over 70% in size
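Compound inhibition of the preformed complex between 50 nM HP1-beta and 50 nM biotinylated H3K9me3 peptide was read by AlphaScreen. Buffer was PBS pH 7.4 with 0.01% Tween-20. Incubations ran 30 min at room temperature, with 10 ug/mL donor/acceptor beads.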
G9a block – blocks human histone lysine methyltransferase G9a; Potency, µM (highest dose often 102 µM), inactives show at the highest dose activity, negative = inhibition, hits mostly inhibitors; Q96KQ7; G9a H3K9 monomethylation, AlphaScreen, 2 h; hit rate 8.8% among 350,000; note: % is set by controls: 0 for no effect and ±100 for the full control effect; nearly all actives have a fitted effect of over 75% in size
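Enzyme 20 nM + cpd, 15 min RT; add b-H3K9 pep 500 nM / SAM 20 uM; 2 h RT; anti-H3K9me1 Ab 0.5 ug/mL + SA donor / anti-rabbit acceptor beads 20 ug/mL each, 10 min; AlphaScreen read.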
PLK1 PBD inh – PLK1 (human) polo-box domain binding inhibition. Plk1 PBD binding of FITC phosphopeptide, fluorescence polarization. Potency, µM, for inactives: max response, negative = inhibition, actives largely listed as inhibitors. hit rate 2.8% among 360,000; note: series mostly up to about 57 µM; % is set by controls: 0 for no effect and ±100 for the full control effect; nearly all actives have a fitted effect of over 65% in size
JMJD2A Tudor – blocks the human JMJD2A Tudor domain; Potency, µM (highest dose often 114 µM), without a hit: at the top dose activity change, negative = inhibition, most hits filed as inhibitors; hit rate 4.4% among 390,000; AID 504339; O75164; AlphaScreen JMJD2A-Tudor / H3K4me3 peptide binding; note: % is set by controls: 0 for no effect and ±100 for the full control effect; nearly all actives have a fitted effect of over 50% in size
BAZ2B block – blocks human BAZ2B. Q9UIF8. AlphaScreen BAZ2B-H3K14Ac peptide displacement. Potency, µM (highest dose often 114 µM), without a hit: at the highest dose activity change, negative = inhibition, hits mostly inhibitors. hit rate 4.4% among 360,000. AID 504333; note: % is set by controls: 0 for no effect and ±100 for the full control effect; nearly all actives have a fitted effect of over 60% in size
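AlphaScreen displacement of biotin-H3(5-23)K14Ac peptide (50 nM final) from BAZ2B (50 nM final) in PBS pH 7.4, 0.01% Tween-20; complex preformed 30 min RT, then compounds (top 110 uM) 30 min RT, beads 20 min dark.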
12-LOX inh – inhibitors of human 12S-lipoxygenase ALOX12; P18054; purified 12hLO, xylenol orange hydroperoxide absorbance; Potency, µM (titrated, usually from 108 µM), for inactives: top-dose activity change, negative = inhibition, hits mostly inhibitors; hit rate 1.1% among 580,000; AID 1671190; note: % is set by controls: 0 for no effect and ±100 for the full control effect
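Hydroperoxide product was detected by ferrous iron/xylenol orange as the 573 to 405 nm absorbance ratio. Arachidonic acid at 40 uM (final) was turned over for 30 min at room temperature by 150 nM human 12hLO, pH 7.0 Hepes buffer, after 15 min compound preincubation.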
Starred values were filed as active, the others as inactive; ? = inconclusive; / = not tested or not shown; [ ] = dose if it differs, or a comment. Calls come from the whole dose curve; as a rule, active = well fitted curve in the direction sought with a large enough effect; inconclusive = small, poorly fitted or top-dose-only effect, or another doubt; inactive = no such curve, though single readings can be large; an effect the other way counts as inactive or inconclusive. Potency is the fitted concentration of half-maximal effect.

SMILES | HP1b binding inh | G9a block | PLK1 PBD inh | JMJD2A Tudor | BAZ2B block | 12-LOX inh
COc1ccc(CC(=O)Nc2ccc(/C(C)=N/NC(=O)c3ccc(OC)cc3OC)cc2)cc1 | 43% | 10% | -3% | -8% | -14% | -7%
CCOc1nc2ccccc2cc1/C=C/C(=O)O | 51% | 50µM* | -6% | 1% | -1% | -10%
CC(=O)NC(c1ccccc1)c1cc(Cl)c2cccnc2c1O (configuration not stated) | 32% | / | -14% | ? | 35µM* | -4%
O=C(C[n+]1ccc(/C=N/O)cc1)NC1CCCCC1 | 0% | -42% | -11% | -3% | 0% | -6%
O=c1cc(NCCc2ccccc2)c2ccccc2o1 | 5% | 3% | 24µM* | 50µM* | 2% | 0%
Cc1ccc(S(=O)(=O)Nc2ccc(O)c3ncccc23)cc1 | 7% | ? | -9% | 40µM* | 22µM* | ?
O=C(/C=C/c1ccc(O)c(O)c1)c1ccc(O)cc1O | / | / | / | / | / | 8.9µM*
O=C(NCCO)C(F)(F)C(F)(F)C(F)(F)OC(F)(C(=O)NCCO)C(F)(F)F (configuration not stated) | 29% | -6% | -2% | -10% | -5% | 2%
CCCSc1ncc(Cl)c(C(=O)N(Cc2ccc(N(C)C)cc2)C2CCS(=O)(=O)C2)n1 (configuration not stated) | -7% | ? | / | 56µM* | 22µM* | -23%
CC(C)(C)c1ccc(C(=O)NC(=S)Nc2sc3c(c2C#N)CCC3)cc1 | ? | ? | ? | ? | -9% | ?
C=CCSc1nnc(NC(=O)C2=COCCO2)s1 | 33% | 35µM* | -8% | -12% | -6% | -11%
O=c1cc(C(F)(F)F)[nH]c2ccccc12 | 51% | -33% | 0% | 0% | 2% | 0%
CC1=C[C@@H](CNC(=O)Nc2ccc(F)cc2)[C@H](C(C)C)C[C@H]1Cc1nc2c(C)cccc2[nH]1 | / | / | / | / | / | 15%
Cn1c(=O)c2c(nc(CN3CCN(C(=O)c4ccco4)CC3)n2Cc2cccc(Cl)c2)n(C)c1=O | 35% | ? | -7% | -9% | / | -5%
COc1ccc(CC2C(=O)OC(C)(C)OC2=O)cc1 | 16% | 40µM* | 0% | 35µM* | -8% | ?
CC(C)CCNc1c(-c2cccs2)nc2ccccn12 | 24% | 45µM* | 0% | -14% | -30% | -5%
Cc1ccc(Cl)cc1N(CC(=O)NCc1ccccc1)S(C)(=O)=O | 38% | 2% | -2% | -8% | -4% | 35%
CCCCCCC12C(=Cc3cc4c(cc31)OCCO4)c1cc(OC)c(OC)cc1C(CC(=O)O)N2C(=O)OC (configuration not stated) | / | / | / | / | / | 40µM*
Nc1ccccc1C1CC1 | / | / | / | / | / | 7.1µM*
Cc1ccc(C2CC(=O)NC(SCCC(C)C)=C2C#N)cc1 (configuration not stated) | ? | 32µM* | 13µM* | -1% | -3% | ?
CCOC(=O)Cn1c(=O)n(Cc2ccc(C)cc2)c(=O)c2cccnc21 | 69% | 9%[2.33 µM] | -15% | 23% | 7% | 10%
O=C(c1cc2cc(Br)ccc2o1)N1CCOCC1 | 39% | 15% | 3% | 3% | -1% | 2%
O=C(Nc1ccccc1C(=O)NCC12CC3CC(CC(C3)C1)C2)c1ccccc1 | / | / | / | / | / | 7%
CCCSC1=C(C#N)C(c2ccccc2C)CC(=O)N1 (configuration not stated) | 33% | 25µM* | ? | -8% | 7% | ?
Cc1ccc(Nc2cc(C)nc(NCc3ccccc3)n2)cc1 | -13% | 2%[59 µM] | 3% | -30% | -9% | ?
CCOc1cc(CNc2ccc(N3CCOCC3)c(C(=O)O)c2)cc(Br)c1OCC | / | / | / | / | / | 69%
O=C(CN1C(=O)NC2(CCCC2)C1=O)c1ccc(Cl)s1 | 8% | 79µM* | 2% | -8% | -2% | ?
